# Results: the supplement of paper PMC10849652
# Of roughly 7,900 targets only a part is listed; those with a hit were picked by preference. About 0.6% of all pairs of compound and target were hits. Unmarked numbers belong to inactive results.
# Compound: Cn1cc(-c2ccc3nnc(C(F)(F)c4ccc5ncccc5c4)n3n2)cn1
# Assay: log2 fold change, soluble protein after heating vs DMSO (PISA); higher = thermal stabilisation; K562 cells, 10 uM, 30 min; active = over 0.2 and 3.5 SD of the protein, either way, in both replicates (recomputed)
# In short: (§1)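 Quantification of soluble protein used TMTpro 16plex LC-MS/MS, with channel sums equalised. Samples were the supernatant after 21,000xg for 90 min of pooled aliquots from K562 cells (2×10^6 cells/mL) treated with 10 μM compound for 30 min, heated for 3 min over 48°C-58°C, and extracted in PBS with 0.5% NP-40 at 4°C. Values, from duplicates, describe thermal stability against control samples on a log2 fold-change scale.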
# UniProt Q9NX61, sequence (Q9NX61 whole entry, looked up): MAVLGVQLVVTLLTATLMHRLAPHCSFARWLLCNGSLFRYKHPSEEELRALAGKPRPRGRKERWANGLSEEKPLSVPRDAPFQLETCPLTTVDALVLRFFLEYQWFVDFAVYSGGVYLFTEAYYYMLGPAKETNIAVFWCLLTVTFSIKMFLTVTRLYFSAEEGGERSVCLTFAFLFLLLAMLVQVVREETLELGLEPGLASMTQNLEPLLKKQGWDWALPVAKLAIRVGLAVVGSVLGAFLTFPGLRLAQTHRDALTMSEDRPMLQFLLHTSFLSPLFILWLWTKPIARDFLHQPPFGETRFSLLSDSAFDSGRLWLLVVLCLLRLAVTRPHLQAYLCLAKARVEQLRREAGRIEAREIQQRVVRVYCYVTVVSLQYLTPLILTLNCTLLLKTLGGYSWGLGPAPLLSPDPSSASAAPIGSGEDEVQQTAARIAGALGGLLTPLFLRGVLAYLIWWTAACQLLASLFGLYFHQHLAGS
# UniProt O43156, sequence (O43156 whole entry, looked up): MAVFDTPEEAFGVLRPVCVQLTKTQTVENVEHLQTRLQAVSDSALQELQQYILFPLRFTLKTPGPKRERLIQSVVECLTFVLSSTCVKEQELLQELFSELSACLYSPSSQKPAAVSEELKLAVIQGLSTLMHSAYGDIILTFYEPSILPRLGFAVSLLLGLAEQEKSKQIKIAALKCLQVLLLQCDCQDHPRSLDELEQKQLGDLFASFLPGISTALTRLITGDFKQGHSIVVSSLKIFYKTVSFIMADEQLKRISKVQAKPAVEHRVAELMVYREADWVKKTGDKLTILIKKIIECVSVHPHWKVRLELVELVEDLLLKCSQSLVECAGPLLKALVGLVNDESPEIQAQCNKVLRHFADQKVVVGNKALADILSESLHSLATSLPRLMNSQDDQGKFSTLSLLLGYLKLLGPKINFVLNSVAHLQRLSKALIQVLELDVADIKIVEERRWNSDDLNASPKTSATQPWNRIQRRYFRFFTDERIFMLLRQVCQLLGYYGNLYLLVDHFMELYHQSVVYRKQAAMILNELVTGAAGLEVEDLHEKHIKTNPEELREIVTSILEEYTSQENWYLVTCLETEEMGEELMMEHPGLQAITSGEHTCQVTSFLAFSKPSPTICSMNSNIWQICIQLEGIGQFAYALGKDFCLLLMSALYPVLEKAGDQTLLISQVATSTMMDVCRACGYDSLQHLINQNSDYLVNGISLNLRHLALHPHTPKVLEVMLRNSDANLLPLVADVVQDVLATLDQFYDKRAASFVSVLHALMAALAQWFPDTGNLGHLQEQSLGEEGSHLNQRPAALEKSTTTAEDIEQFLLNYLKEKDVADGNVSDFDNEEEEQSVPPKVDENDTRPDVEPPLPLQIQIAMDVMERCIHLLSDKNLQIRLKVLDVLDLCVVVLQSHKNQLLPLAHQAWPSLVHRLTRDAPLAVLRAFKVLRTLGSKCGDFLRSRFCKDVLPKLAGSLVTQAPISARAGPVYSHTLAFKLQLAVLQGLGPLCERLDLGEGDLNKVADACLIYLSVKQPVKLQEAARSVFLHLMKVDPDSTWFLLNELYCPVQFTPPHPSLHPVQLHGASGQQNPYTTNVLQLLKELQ
# UniProt Q7Z7E8, sequence (Q7Z7E8 whole entry, looked up): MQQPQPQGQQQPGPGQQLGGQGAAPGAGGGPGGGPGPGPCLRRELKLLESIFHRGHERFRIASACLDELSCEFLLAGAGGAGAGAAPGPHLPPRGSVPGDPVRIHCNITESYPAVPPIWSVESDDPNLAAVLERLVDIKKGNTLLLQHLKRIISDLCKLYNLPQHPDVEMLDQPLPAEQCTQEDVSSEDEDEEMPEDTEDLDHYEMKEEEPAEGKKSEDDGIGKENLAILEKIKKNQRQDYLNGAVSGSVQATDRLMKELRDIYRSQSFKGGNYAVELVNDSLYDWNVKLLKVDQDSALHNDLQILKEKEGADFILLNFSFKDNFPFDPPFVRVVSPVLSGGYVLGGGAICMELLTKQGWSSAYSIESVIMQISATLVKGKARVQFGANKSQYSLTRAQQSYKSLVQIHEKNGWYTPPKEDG
# UniProt Q8NEZ2, sequence (Q8NEZ2 whole entry, looked up): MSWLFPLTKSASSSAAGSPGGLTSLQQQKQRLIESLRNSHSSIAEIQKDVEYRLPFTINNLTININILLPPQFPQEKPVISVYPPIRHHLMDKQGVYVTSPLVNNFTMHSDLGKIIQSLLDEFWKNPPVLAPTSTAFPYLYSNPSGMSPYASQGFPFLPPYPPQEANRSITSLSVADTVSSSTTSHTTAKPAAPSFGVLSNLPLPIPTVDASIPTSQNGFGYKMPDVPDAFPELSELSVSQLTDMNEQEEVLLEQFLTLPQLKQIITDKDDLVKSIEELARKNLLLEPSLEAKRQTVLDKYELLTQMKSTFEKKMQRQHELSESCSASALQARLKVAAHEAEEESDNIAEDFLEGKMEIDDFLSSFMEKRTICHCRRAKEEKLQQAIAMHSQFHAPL
# UniProt Q96LJ8, sequence (Q96LJ8 whole entry, looked up): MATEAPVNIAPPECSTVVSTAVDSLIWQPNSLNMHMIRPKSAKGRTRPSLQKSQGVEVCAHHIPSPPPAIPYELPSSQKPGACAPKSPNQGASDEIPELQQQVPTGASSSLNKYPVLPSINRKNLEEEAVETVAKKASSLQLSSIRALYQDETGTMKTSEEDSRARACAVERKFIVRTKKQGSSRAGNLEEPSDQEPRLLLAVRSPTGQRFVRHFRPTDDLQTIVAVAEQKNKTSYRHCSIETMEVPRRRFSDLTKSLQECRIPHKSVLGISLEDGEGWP
# UniProt Q9H4I3, sequence (Q9H4I3 whole entry, looked up): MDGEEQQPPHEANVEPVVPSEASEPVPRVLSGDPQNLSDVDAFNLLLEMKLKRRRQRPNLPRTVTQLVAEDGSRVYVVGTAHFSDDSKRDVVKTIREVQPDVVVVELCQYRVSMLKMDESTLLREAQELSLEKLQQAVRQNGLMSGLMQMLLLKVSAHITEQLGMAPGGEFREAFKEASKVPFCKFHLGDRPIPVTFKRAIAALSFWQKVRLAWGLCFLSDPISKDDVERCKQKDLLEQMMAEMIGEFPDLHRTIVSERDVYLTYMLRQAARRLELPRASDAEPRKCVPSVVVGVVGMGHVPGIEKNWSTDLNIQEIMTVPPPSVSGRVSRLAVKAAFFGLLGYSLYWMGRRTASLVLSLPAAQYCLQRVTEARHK
# UniProt Q502W6, sequence (Q502W6 whole entry, looked up): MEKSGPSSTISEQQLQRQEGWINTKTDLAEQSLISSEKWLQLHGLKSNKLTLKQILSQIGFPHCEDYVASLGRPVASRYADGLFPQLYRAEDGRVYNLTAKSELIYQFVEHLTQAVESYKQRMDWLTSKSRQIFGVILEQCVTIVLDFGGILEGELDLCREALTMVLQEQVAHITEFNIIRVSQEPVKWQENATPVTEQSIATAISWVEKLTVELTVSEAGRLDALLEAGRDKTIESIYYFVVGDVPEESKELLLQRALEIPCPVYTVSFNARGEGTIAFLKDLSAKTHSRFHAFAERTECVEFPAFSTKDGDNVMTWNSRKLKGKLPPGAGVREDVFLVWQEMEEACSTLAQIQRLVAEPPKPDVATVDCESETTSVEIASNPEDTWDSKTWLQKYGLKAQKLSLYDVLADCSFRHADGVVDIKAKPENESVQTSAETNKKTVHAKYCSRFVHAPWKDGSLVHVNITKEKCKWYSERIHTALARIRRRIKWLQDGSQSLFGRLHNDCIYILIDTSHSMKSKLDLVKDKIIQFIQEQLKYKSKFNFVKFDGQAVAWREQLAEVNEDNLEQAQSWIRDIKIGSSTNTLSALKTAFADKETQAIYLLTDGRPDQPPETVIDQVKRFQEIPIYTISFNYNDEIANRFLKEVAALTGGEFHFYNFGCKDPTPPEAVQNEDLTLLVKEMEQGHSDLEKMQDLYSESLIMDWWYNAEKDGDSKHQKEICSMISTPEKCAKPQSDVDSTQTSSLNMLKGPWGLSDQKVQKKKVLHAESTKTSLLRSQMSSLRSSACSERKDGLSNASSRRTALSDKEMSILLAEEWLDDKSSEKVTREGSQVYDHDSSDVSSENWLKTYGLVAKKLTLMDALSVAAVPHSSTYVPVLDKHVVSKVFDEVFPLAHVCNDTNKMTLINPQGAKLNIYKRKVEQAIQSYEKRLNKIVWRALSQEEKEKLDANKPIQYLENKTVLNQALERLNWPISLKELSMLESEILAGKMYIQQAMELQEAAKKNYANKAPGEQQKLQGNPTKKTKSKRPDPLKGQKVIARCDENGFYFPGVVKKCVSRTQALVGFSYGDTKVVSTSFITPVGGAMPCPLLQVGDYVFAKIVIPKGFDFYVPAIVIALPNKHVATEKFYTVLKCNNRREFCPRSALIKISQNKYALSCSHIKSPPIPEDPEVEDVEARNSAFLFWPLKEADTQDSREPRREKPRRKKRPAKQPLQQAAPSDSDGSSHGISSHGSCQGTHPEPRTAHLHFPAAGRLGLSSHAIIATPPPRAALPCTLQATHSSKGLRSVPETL
# UniProt P51668, sequence (P51668 whole entry, looked up): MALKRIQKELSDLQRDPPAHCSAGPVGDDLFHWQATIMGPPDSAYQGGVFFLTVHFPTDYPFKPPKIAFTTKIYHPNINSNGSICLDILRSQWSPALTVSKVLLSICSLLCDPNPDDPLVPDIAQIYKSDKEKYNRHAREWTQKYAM
# UniProt O95857, sequence (O95857 whole entry, looked up): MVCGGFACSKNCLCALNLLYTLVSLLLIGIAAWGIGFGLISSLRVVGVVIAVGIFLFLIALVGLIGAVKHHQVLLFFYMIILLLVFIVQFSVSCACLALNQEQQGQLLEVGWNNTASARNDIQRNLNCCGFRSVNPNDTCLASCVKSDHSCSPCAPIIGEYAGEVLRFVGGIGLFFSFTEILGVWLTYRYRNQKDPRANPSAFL
# UniProt Q9NQ34, sequence (Q9NQ34 whole entry, looked up): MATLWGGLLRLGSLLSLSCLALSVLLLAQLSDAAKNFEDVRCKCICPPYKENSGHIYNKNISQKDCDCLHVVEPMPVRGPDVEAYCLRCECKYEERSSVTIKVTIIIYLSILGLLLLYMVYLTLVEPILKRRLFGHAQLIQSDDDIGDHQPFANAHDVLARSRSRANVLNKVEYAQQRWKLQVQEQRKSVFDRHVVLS
# UniProt P61960, sequence (P61960 whole entry, looked up): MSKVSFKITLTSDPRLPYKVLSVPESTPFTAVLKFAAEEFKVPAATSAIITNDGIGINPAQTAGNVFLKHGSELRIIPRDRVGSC
row,Target,log2 fold change
1,TMEM161A (UniProt Q9NX61),-0.025
2,VWA3B isoform 6 (UniProt Q502W6),0.003
3,VPS37A (UniProt Q8NEZ2),0.014
4,TTI1 (UniProt O43156),0
5,UBE2Q1 (UniProt Q7Z7E8),0.027
6,TRABD (UniProt Q9H4I3),-0.013
7,UBXN10 (UniProt Q96LJ8),0.021

# Compound: Cn1cncc1[C@@](N)(c1ccc(Cl)cc1)c1ccc2c(c1)c(-c1cccc(Cl)c1)cc(=O)n2C [tipifarnib]
# Assay: as above
# In short: as §1
row,Target,log2 fold change
1,TRIM44 (UniProt Q96DX7),-0.041
2,VPS28 (UniProt Q9UK41),-0.051
3,UBE2D1 (UniProt P51668),-0.089
4,TMEM268 isoform 3 (UniProt Q5VZI3),0.003
5,WASHC2A (UniProt Q641Q2),0.052
6,TMEM179B (UniProt Q7Z7N9),0.167
7,UBE4B isoform 4 (UniProt O95155),-0.024
8,TRAPPC6B (UniProt Q86SZ2),-0.028
9,TMEM9B (UniProt Q9NQ34),-0.108
10,TSPAN13 (UniProt O95857),-0.008
11,TMEM8A (UniProt Q9HCN3),0.047
12,WEE1 (UniProt P30291),-0.037
13,UNC119B (UniProt A6NIH7),-0.143
14,TRIM4 (UniProt Q9C037),-0.014
15,UBIAD1 (UniProt Q9Y5Z9),0.003
16,USP48 isoform 8 (UniProt Q86UV5),-0.11
17,TMEM164 (UniProt Q5U3C3),0.059

row,Target,log2 fold change
1,UFM1 isoform 2 (UniProt P61960),-0.016
2,TUT4 (UniProt Q5TAX3),-0.049
3,UBAP2L (UniProt F8W726),0.245
4,TMEM41A (UniProt Q96HV5),0.026
5,XIAP (UniProt P98170),-0.078
6,TMEM106B (UniProt Q9NUM4),0.029
7,TXNL4B (UniProt Q9NX01),0.008
8,UBE2S (UniProt Q16763),-0.072
9,VKORC1 (UniProt Q9BQB6),0
10,TMEM161A (UniProt Q9NX61),-0.165
11,VWA3B isoform 6 (UniProt Q502W6),0.047
12,VPS37A (UniProt Q8NEZ2),-0.112
13,TTI1 (UniProt O43156),-0.103
14,UBE2Q1 (UniProt Q7Z7E8),-0.103
15,TRABD (UniProt Q9H4I3),0.012
16,UBXN10 (UniProt Q96LJ8),0.01
17,TMEM219 (UniProt Q86XT9),0.063
